Results from PubChem BioAssay AID1851 (National Center for Advancing Translational Sciences (NCATS), 2009).
Several values for one entry are separate records, joined by “and”; a condition that tells them apart may be missing. Identical values can stand only once. The campaign covered roughly 16,000 compounds. About 5,800 (36%) were called active. Not shown: some 23% with an inconclusive outcome. Calls come from the whole dose curve; as a rule, active = well fitted curve in the direction sought with a large enough effect; inconclusive = small, poorly fitted or top-dose-only effect, or effect the other way; inactive = no such curve, though single readings can be large or run the other way. The list shows a part of the results.

Target: Cytochrome P450 2C19 (Homo sapiens) (UniProt P33261)
Assay: Cytochrome panel assay with activity outcomes
Details: recombinant CYP, pro-luciferin dealkylation, luminescence, p450-cyp2c19; series mostly up to 57.1 µM
% is set by controls: 0 for no effect and ±100 for the full control effect.

Chain of Cytochrome P450 2C19 (Homo sapiens) (P33261 whole entry, looked up): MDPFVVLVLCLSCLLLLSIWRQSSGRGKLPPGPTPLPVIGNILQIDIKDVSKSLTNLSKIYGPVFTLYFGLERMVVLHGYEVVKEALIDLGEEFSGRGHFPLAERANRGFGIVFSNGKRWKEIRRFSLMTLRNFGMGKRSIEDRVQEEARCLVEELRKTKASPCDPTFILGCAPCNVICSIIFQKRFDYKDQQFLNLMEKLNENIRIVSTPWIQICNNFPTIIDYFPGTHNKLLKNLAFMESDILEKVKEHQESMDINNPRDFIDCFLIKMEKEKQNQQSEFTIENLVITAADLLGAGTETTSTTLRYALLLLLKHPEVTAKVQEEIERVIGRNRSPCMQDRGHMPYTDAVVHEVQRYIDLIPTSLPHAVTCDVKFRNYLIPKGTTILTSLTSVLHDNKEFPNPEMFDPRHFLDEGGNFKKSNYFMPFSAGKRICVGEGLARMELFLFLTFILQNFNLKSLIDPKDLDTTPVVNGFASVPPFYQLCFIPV

SMILES | AC50 | activity, negative = inhibition
COc1ccc2[nH]cc(CCNc3nc(-c4ccc(N(C)C)cc4)nc4ccccc34)c2c1 | 7.94 µM (active) | –
COc1ccc(-c2nc3cnc(N(C)C)nc3n(C[C@H]3CCCO3)c2=O)cc1 | inactive | –
CN1CCN(c2ncc3nc(-c4ccccc4)c(=O)n(CCc4ccccc4)c3n2)CC1 | inactive | –
Cc1ccccc1/C=C1\OC(=O)c2ccccc21 | 7.94 µM (active) | –
COc1ccccc1-c1nccc(NCc2cccnc2)n1 | 3.98 µM (active) | –
CC(C)(C)C1CCC(OCC(O)CN2CCN(c3ccccc3)CC2)CC1 (stereo not given) | inactive | –
CN(C)/C(CN1CCN(C=O)CC1)=C1\N=C(c2ccccc2)OC1=O | inactive | –
Cc1cnc(CNc2ncncc2-c2ccccc2C#N)cn1 | inactive | –
CN1CCN(c2ncc3nc(-c4cn(C)c5ccccc45)c(=O)n(C)c3n2)CC1 | inactive | –
C#CCSc1nnc(-c2sc(-c3ccccc3)nc2C)n1C | 2.51 µM (active) | –
COCC(=O)N1CCC2(CCCN(c3ccncc3)C2)CC1 | inactive | –
O=C(CNc1cccc(Cl)c1)c1ccc(Cl)cc1 | 2 µM (active) | –
COc1ccc(F)cc1S(=O)(=O)NC(Cc1ccccc1)C(N)=O (stereo not given) | 7.08 µM (active) | –
CCN(CC)C(=O)Cn1cc(/C=C(\C#N)C(=O)N2CCN(c3ccccc3)CC2)c2ccccc21 | 2 µM (active) | –
O=C(Nc1nnc(SCc2ccc(Cl)cc2Cl)s1)C1COc2ccccc2O1 (stereo not given) | 2.51 µM (active) | –
c1ccc(-n2cnc3cc(NCc4cccs4)ccc32)cc1 | 2.82 µM (active) | –
ON(CCc1ccccn1)Cc1ccccc1 | – | -32.5% [at 11.4 µM] (inactive)
Nc1ccc(S(=O)(=O)Nc2ccc(Cl)nn2)cc1 | – | 9.31% [at 25.6 µM] (inactive)
CN(C)c1ncnc2ccc(-c3cccnc3)cc12 | inactive | –
Cc1ccccc1C(=O)N/N=C/c1ccncc1 | 39.8 µM (active) | –
CCCN[C@@H](C)C(=O)Nc1c(C)csc1C(=O)OC | inactive | –
O=C(O)c1ccc2c(c1)C(=O)N(C(Cc1ccc(O)cc1)C(=O)O)C2=O (stereo not given) | inactive | –
CN1CCN(c2cc(-c3ccc(N(C)C)cc3)ncn2)CC1 | inactive | –
O=C(COC(=O)c1cccnc1Nc1cccc(C(F)(F)F)c1)NCc1ccc2c(c1)OCO2 | 3.55 µM (active) | –
CCOc1ccc(C(=O)CN2CCN(S(=O)(=O)c3ccc(F)cc3)CC2)cc1 | 7.08 µM (active) | –
Clc1ccc(Sc2ccc(/C=N/n3cnnc3)o2)cc1 | 2.82 µM (active) | –
Cc1noc(C)c1C(=O)N1CCC2(CCN(Cc3ccccc3)CC2)CC1 | inactive | –
N[C@@H](CO)C(=O)NNCc1ccc(O)c(O)c1O | inactive | –

SMILES | AC50 | activity, negative = inhibition
C/C=C\C[C@H](C)[C@H](O)[C@H]1C(=O)N[C@@H](CC)C(=O)N(C)CC(=O)N(C)[C@@H](CC(C)C)C(=O)N[C@@H](C(C)C)C(=O)N(C)[C@@H](CC(C)C)C(=O)N[C@@H](C)C(=O)N[C@@H](C)C(=O)N(C)[C@@H](CC(C)C)C(=O)N(C)[C@@H](CC(C)C)C(=O)N(C)[C@@H](C(C)C)C(=O)N1C | inactive | –
COc1ccccc1N1CCN(CCN2C(=O)CC3(CCCC3)CC2=O)CC1 | inactive | –
CCCCOC(=O)CSCC(=O)Nc1cc(C)on1 | 8.91 µM (active) | –
COc1ccc(/C=N/NC(N)=S)cc1OC(=O)c1cccc2ccccc12 | 2 µM (active) | –
COc1ccccc1N1CCN(C[C@@H](O)COc2cccc3ccccc23)CC1 | 6.31 µM (active) and 7.94 µM (active) and 1.58 µM (active) | –
Cc1nc(SC2CC(=O)N(c3ccc([N+](=O)[O-])cc3)C2=O)nc2c1CCCC2 (stereo not given) | 4.47 µM (active) | –
Cc1cc(C(C)(C)C)c(O)c(C)c1CC1=NCCN1 | inactive | –
Clc1ccc(CSCCc2ccncc2)cc1Cl | 0.1 µM (active) | –
Cc1cccc(Oc2ncc(-c3ccc(Cl)cc3)cn2)c1C | 14.1 µM (active) | –
CCCCCCCCCCCCC(=O)N1CCCC[C@H]1CNC(=O)[C@@H](N)CCCCN | 7.94 µM (active) | –
COC(=O)c1ccc(N2CCN(CC(=O)c3ccc(-c4ccccc4)cc3)CC2)c([N+](=O)[O-])c1 | 5.01 µM (active) | –
Nc1ccc(Nc2ccccc2)cc1 | 10 µM (active) | –
NC(=O)c1ccc([N+](=O)[O-])cc1SCc1ccccc1 | 10 µM (active) | –
CCOC(=O)c1c(NC(=O)c2ccc(S(=O)(=O)N3CCOCC3)cc2)sc2c1CCN(C)C2 | inactive | –
Cn1c(N)nc2c(nc(OCc3ccccc3)n2[C@@H]2O[C@H](CO)[C@@H](O)[C@@H]2O)c1=O | – | -3.29% [at 11.4 µM] (inactive)
CN(C)C=Nc1ccc2nn(-c3ccccc3)nc2c1 | 17.8 µM (active) | –
Clc1ccc(-c2csc(N3CCC(c4ccccc4)C3)n2)cc1 (stereo not given) | 10 µM (active) | –
CC(=O)NCCNc1ncncc1-c1ccccc1C | inactive | –
Cn1cccc1C(=O)N1CCC2(CC1)CCN(c1ncccn1)CC2 | inactive | –
COc1ccc2c(c1OC)C(=O)OC2[C@H]1c2c(cc3c(c2OC)OCO3)CCN1C (stereo not given in full) | 2.51 µM (active) | –
COCCCNC(=O)C1CCN(S(=O)(=O)N(CC(C)C)CC(C)C)CC1 | inactive | –
CCCC1(C(=O)OC)C=C2C(=C(C(C)C)C(=O)C2C)CN1 (stereo not given) | inactive | –
COc1ccccc1N1CCN(CCCCNC(=O)c2ccc3ccccc3c2)CC1 | inactive | –
CC(=O)OC[C@@H]1O[C@H](CCO/N=C\[C@@H](C)[C@H](OCc2ccccc2)C(C)C)C=C[C@@H]1OC(C)=O | – | -11.7% [at 11.4 µM] (inactive)
O=C(NCc1ccco1)C(c1ccccc1)N(C(=O)Cc1cccs1)c1ccccc1F (stereo not given) | 3.16 µM (active) | –
COC(=O)CC1C(=O)NCCN1C(=O)Nc1ccc(Cl)cc1 (stereo not given) | inactive | –
C#CCCCO/N=C1/C[C@@H](O)[C@@H](O)[C@@H]2[C@@H]3C(=O)N(CC)C(=O)[C@H]3CC[C@@H]12 | – | -28.6% [at 11.4 µM] (inactive)
